About 79,000 compounds went through this panel and 15% of them were active in at least one assay; those are over-represented in the sample as a whole. Active and inactive are the calls of the source. Cut-off read from the data, not from the text of the source: active = growth inhibition above about 70%; inactive = the rest.
Experiments:
[1] = NCI Yeast Anticancer Drug Screen. Data for the rad50 strain (AID 155);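 note: 0% = growth of vehicle-only cultures of the same strain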; conditions: S. cerevisiae rad50 strain growth inhibition; at 50.0 µM; hits give high values
Method in brief: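 Genetically altered yeast (DNA repair pathway); compound treatment; growth inhibition vs vehicle ctrl.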

[2] = NCI Yeast Anticancer Drug Screen. Data for the mec2-1 strain (AID 157); conditions: S. cerevisiae mec2-1 strain, at 50.0 µM, hits give high values
Method in brief: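 Readout is yeast growth inhibition, normalised to vehicle-treated controls, in the mec2-1 strain exposed to compound.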

[3] = NCI Yeast Anticancer Drug Screen. Data for the sgs1 mgt1 strain (AID 161);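 note: 0% = growth of cultures given vehicle only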; conditions: S. cerevisiae sgs1 mgt1 strain, at 50.0 µM, hits give high values
Method in brief: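 Compounds are added to genetically altered yeast, and growth is compared with cultures given vehicle alone to give percent inhibition.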

[4] = NCI Yeast Anticancer Drug Screen. Data for the cln2 rad14 strain (AID 165);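 note: 0% = growth equal to vehicle treated cultures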; conditions: S. cerevisiae cln2 rad14 strain, at 50.0 µM, hits give high values
Method in brief: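 Relative to vehicle controls, growth inhibition of compound-treated cln2 rad14 yeast was recorded.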

[5] = NCI Yeast Anticancer Drug Screen. Data for the bub3 strain (AID 167); conditions: S. cerevisiae bub3 mutant strain, at 50.0 µM, hits give high values
Method in brief: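 Yeast carrying a defined mutation is treated with each compound, and growth is compared with that of vehicle-exposed cells to give inhibition.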

[6] = NCI Yeast Anticancer Drug Screen. Data for the mlh1 rad18 strain (AID 175); conditions: S. cerevisiae mlh1 rad18 strain growth inhibition; at 50.0 µM; hits give high values
Method in brief: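 Test agents were incubated with a yeast strain of defined genotype (DNA damage repair defect). Inhibition of growth was derived by comparison with vehicle-exposed cultures.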

Measured: growth inhibition

OC1CSCCSCCCSCCSC1
inactive: [1] 34.1% | [2] 22.4% | [3] 44.5% | [4] 15.5% | [5] 35.1% | [6] 40.4%

CO[C@H]1C[C@H]2[C@@H]3CCC4=CC(=O)C=C[C@]4(C)[C@@]3(F)[C@@H](O)C[C@]2(C)[C@@]1(O)C(=O)COC(C)=O
inactive: [1] 6.55% | [2] -0.35% | [3] 22.8% | [4] 33.2% | [5] 1.05% | [6] -6.55%

CC1c2ccccc2CC(CCN(C)C)c2ccccc21 (centres undefined)
inactive: [1] 8.1% | [2] -12.8% | [3] 34% | [4] 13.4% | [5] 28.6% | [6] -20.3%

N#CC1CC=CCC1 (centres undefined)
inactive: [1] 19.4% | [2] 4.95% | [3] 0.35% | [4] 15.2% | [5] -12.9% | [6] -5.65%

O=C1OC(=O)C2C3C=CC(C3)C12 (centres undefined)
inactive: [1] 17.2% | [2] -5.35% | [3] 23.1% | [4] -20.4% | [5] -1.45% | [6] 21.4%

COc1ccc2c(ccc[n+]2CC(=O)c2ccc(SC)cc2)c1
inactive: [1] 1.9% | [2] 12.3% | [3] 20.1% | [4] 21.4% | [5] 19.6% | [6] 0.75%

COc1ccc(C)cc1NC(=O)c1c(Br)c(Br)c(Br)c(Br)c1C(=O)O
inactive: [1] 4.25% | [2] -11.1% | [3] 10.4% | [4] 12.8% | [5] 6.8% | [6] 10.8%

O=C(OCC(O)C(O)C(O)C(SCc1ccccc1)SCc1ccccc1)c1ccc([N+](=O)[O-])cc1 (centres undefined)
inactive: [1] 23.6% | [2] 3.1% | [3] 31.6% | [4] 20.4% | [5] -1% | [6] 5.85%

COc1cc(/C=C/c2ccnc3ccccc23)ccc1N(C)C
inactive: [1] 4.7% | [2] 24.8% | [3] 15.6% | [4] -32.3% | [5] 29.8% | [6] 24.7%

CCOC(=O)CSc1nc(-c2ccc(Cl)cc2)c(C#N)c(=O)[nH]1
inactive: [1] 5.9% | [2] -0.45% | [3] 2% | [4] 27.1% | [5] 8.85% | [6] -79%

COc1onc(C)c1CC(=O)O
inactive: [1] 2.7% | [2] 1.2% | [3] -7.3% | [4] -32.1% | [5] -8.65% | [6] 2.75%

COc1cc(C(=O)Nc2cccc(Cl)c2Cl)cc(OC)c1OC
inactive: [1] -7.45% | [2] -13.6% | [3] 12% | [4] 21.2% | [5] 18% | [6] 10.9%

O=C(Nc1ccccc1[N+](=O)[O-])OCCOc1ccccc1
inactive: [1] 1.65% | [2] 21.2% | [3] 6.8% | [4] -7.2% | [5] 30.8% | [6] -9.85%

CCN(CC)CCCNc1ccnc2c(N)cccc12
inactive: [1] 3.1% | [2] 1.4% | [3] 5.65% | [4] 9.75% | [5] 5.45% | [6] 6.75%

CCCc1c(O)c(=O)c2c(OC)cc(OC)c3c4c(OC)cc(OC)c5c(=O)c(O)c(CCC)c(c1c23)c54
active: [1] 86.1% | [2] 89.4% | [3] 81.3% | [4] 84.5% | [5] 75.8% | [6] 89%

COC(=O)C(C(=O)C(=O)Nc1ccc(Br)cc1)c1nc2ccc(Cl)cc2[nH]c1=O (centres undefined)
inactive: [1] -11% | [2] -5.1% | [3] 21.9% | [4] 7.05% | [5] -1.55% | [6] 2.8%

Cc1ccc(S(=O)(=O)N/N=C(\C(=O)Nc2cccc([N+](=O)[O-])c2)c2nc3ccc([N+](=O)[O-])cc3[nH]c2=O)cc1
inactive: [1] -3% | [2] -6% | [3] 3.65% | [4] 7.4% | [5] -3.1% | [6] 2.2%

Brc1cccc[n+]1CCC[n+]1ccccc1Br
inactive: [1] 14.8% | [2] 18.8% | [3] 28.2% | [4] 33.2% | [5] 19.4% | [6] 15.8%

C/C=C(/c1ccccc1)c1ccc(N(C)C)cc1
inactive: [1] 2.25% | [2] 0.85% | [3] -10.1% | [4] -4.7% | [5] 9.2% | [6] 4.35%

O=C1OC(c2ccccc2)(c2ccc(Cl)cc2)CC1/C=C(\c1ccccc1)c1ccc(Cl)cc1 (centres undefined)
inactive: [1] -2% | [2] 6.65% | [3] 6.6% | [4] -10.4% | [5] -7.4% | [6] 3.65%

Nc1nc2c(c(-c3ccc(F)cc3)n1)COC/C2=C\c1ccc(F)cc1
inactive: [1] 31.5% | [2] 24% | [3] 15.2% | [4] 22.1% | [5] 40.8% | [6] 19.6%

CCCC1(C)COC(=O)OC1
inactive: [1] 6% | [2] 6.5% | [3] 17.5% | [4] 13.9% | [5] 7.1% | [6] 19.9%

COc1nc(NC2OCC(O)C(O)C2O)c(NC2OCC(O)C(O)C2O)c(=O)n1C (centres undefined)
inactive: [1] -7.5% | [2] -1.7% | [3] -11.6% | [4] 22.5% | [5] -31.1% | [6] -12.2%

COc1ccc2cc1Oc1ccc(cc1)CC1c3c(cc(OC)c4c3Oc3cc5c(cc3O4)CCNC5C2)CCN1C (centres undefined)
inactive: [1] -15.9% | [2] -31.6% | [3] -12.2% | [4] -1.1% | [5] -38.8% | [6] -25.1%

CCOC(=O)/C(=N/Nc1ccc(C)cc1)N1C(=S)C=C(C)NN(C)C1=S
inactive: [1] -34.3% | [2] 4% | [3] -31.1% | [4] -13.3% | [5] -19.7% | [6] -30.9%

COc1ccc(-c2cc3cc(Cl)cc(Cl)c3oc2=O)cc1OC
inactive: [1] -13.6% | [2] -8.6% | [3] -17.8% | [4] -4.85% | [5] -3.25% | [6] -16.1%

COc1cc(C(=O)C(O)c2cc(OC)c(OC)c(OC)c2)cc(OC)c1OC (centres undefined)
inactive: [1] 18% | [2] 11.2% | [3] 11.1% | [4] -13% | [5] 2.95% | [6] 28.3%

COc1ccc(CC(O)CN2CCC(CCN)CC2)cc1 (centres undefined)
inactive: [1] -19.8% | [2] -7.45% | [3] -12.2% | [4] -47.9% | [5] 23.6% | [6] -5.65%

O=C(OCCSC(=S)N1CCCCC1)c1ccccc1
inactive: [1] -13.5% | [2] -8.6% | [3] 2.4% | [4] -11.9% | [5] 16.6% | [6] -0.4%

O[C@@H]1CC2(Cl)CC1(Cl)C(Cl)=C2Cl (some centres undefined)
inactive: [1] 19.4% | [2] 5.5% | [3] 11.7% | [4] -2.05% | [5] -4.1% | [6] 18.5%

N#CC(NNC(=O)c1ccccc1O)c1cccc(O)c1 (centres undefined)
inactive: [1] 10.8% | [2] -0.25% | [3] 10.6% | [4] -6.7% | [5] 25.7% | [6] -25%

O=S(=O)(O)c1ccccc1O
inactive: [1] -0.1% | [2] -3.35% | [3] -2.75% | [4] -44.4% | [5] -19.9% | [6] 1.95%

N#Cc1ccc2ccccc2c1
inactive: [1] 4.65% | [2] -7% | [3] 3% | [4] -4.65% | [5] 10.7% | [6] -16.8%

NC1=C(O)c2cccc3cccc(c23)C1=O
inactive: [1] 9.95% | [2] 12.2% | [3] 11.8% | [4] 2.35% | [5] 9.45% | [6] 16.4%

CC(C)OC(=O)C(=O)Nc1cccc(Cl)c1
inactive: [1] -3.45% | [2] -14.1% | [3] -29.5% | [4] -65.8% | [5] -15.3% | [6] -2.5%

O=C(O)C[C@H]1CCCCC12CCOC2=O (some centres undefined)
inactive: [1] 10.8% | [2] 6.7% | [3] -0.7% | [4] -18.6% | [5] 22% | [6] 9.85%

CCCCC[N+](CCCCC)(CCCCC)CCCCC
inactive: [1] -10.8% | [2] -16.4% | [3] -27.4% | [4] 8.4% | [5] 14% | [6] -13.5%

Cc1ccccc1N1CC2CC3C=CC2(C1)O3 (centres undefined)
inactive: [1] 8.5% | [2] 15.9% | [3] 16.8% | [4] -10.1% | [5] 1.35% | [6] 1.7%

Cc1cccc(OCCCCCl)c1
inactive: [1] -18% | [2] -9.7% | [3] -8.25% | [4] 10.4% | [5] -20.6% | [6] -9.3%
